Bioassay records (PubChem)
Only a selection was taken, and hits are over-represented in it overall.
Artemis inh: inhibitors of human Artemis endonuclease activity; Q96SD1; inhibition, % at 10 µM; 30,000 compounds, 0.78% hits; recombinant Artemis, quenched FAM hairpin cleavage fluorescence;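 active means at 10 µM dose, at least 30% inhibition, measured as corrected fluorescence normalized to stimulator and neutral control wells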
* = called active by the depositor.

SMILES | Artemis inh
NC(=O)c1ccsc1NC(=O)COC(=O)Cc1cccc2ccccc12 | 5
C=CCn1c(=O)c(C(=O)Nc2cccnc2)c(O)c2ccccc21 | 16
CCCC(=O)Nc1sc2c(c1C#N)CCCCC2 | -3
COC(=O)c1[nH]c(=O)c2ccccc2c1O | 28
COc1ccccc1N/C(N)=N/c1nc(CSc2ccc(C)cc2)cc(=O)[nH]1 | 30*
N#CC1=C(N)Oc2n[nH]c(-c3cccs3)c2C1c1ccoc1 (stereo not given) | 39*
Cc1cc(NS(=O)(=O)c2ccc(NC(=S)NC(=O)c3ccc(Cl)cc3Cl)cc2)no1 | 30*
CN(C)S(=O)(=O)c1cccc(C(=O)OCC(=O)Nc2sccc2C#N)c1 | -8
COC(=O)c1nnn(CC(=O)Nc2cccc(OC)c2)c1C(=O)OC | 3
CCOc1cc(-c2ccc(N)c(OCC)c2)ccc1N | 5
COC(=O)c1ccc(C2/C(=C(/O)c3ccc(OC)cc3)C(=O)C(=O)N2c2cc(C)on2)cc1 (stereo not given) | 19
Cc1ccc(Nc2cc(C)nn2-c2nc(C)cc(=O)[nH]2)cc1 | 35*
CN(CCOc1ccccc1)S(=O)(=O)c1ccc2oc3ccccc3c2c1 | 9
COCCNC(=O)c1c(N)n(CCC2=CCCCC2)c2nc3ccccc3nc12 | 11
N#Cc1c(N)n(CCNC(=O)c2ccc(Cl)cc2)c2nc3ccccc3nc12 | 0
Cc1cc(NC(c2ccc(Cl)cc2)c2ccc3cccnc3c2O)no1 (stereo not given) | 10
O=C(Cn1cnc2ccccc21)OCC(=O)N1CCc2ccccc2C1 | 1
O=C(N/N=C\c1cc(Br)cs1)C1COc2ccccc2O1 (stereo not given) | 8
CCOc1ccc(/C(O)=C2\C(=O)C(=O)N(c3cc(C)on3)C2c2ccccc2OC)cc1 (stereo not given) | 3
O=C(COC(=O)c1cc(-c2ccc(Cl)s2)nc2ccccc12)NCc1ccco1 | 32*
Cc1ccc(Nc2nc(N)nc(CN3CCCCCC3)n2)cc1 | 40*
O=C(COc1ccc(Br)cc1)Nc1ccc([N+](=O)[O-])cn1 | 1
CC1CCc2nc(NC(=O)CN3CCN(c4ccccc4)CC3)sc2C1 (stereo not given) | 5
COc1cccc(/C=N\n2c(C)nnc2C)c1OC | -5
C=CCNc1nc2c(c(=O)[nH]c(=O)n2C)n1CCCCC | 3
SMILES | Artemis inh
CC(=O)N(/N=C1\Sc2ccccc2C1=O)c1ccccc1C | 32*
CCN(CC)c1ccc(C2C(C(C)=O)C(=O)CC(C)(O)C2C(C)=O)cc1 (stereo not given) | -1
CC1=NN(c2cccc(C(=O)O)c2)C(=O)/C1=C\C=C\c1ccco1 | 31*
Cc1ccccc1NC(NC(=O)c1cccs1)C(Cl)(Cl)Cl (stereo not given) | 5
CC(=O)Nc1ccc(C(=O)N2CCCC2)cc1 | -1
CNCC(O)Cn1c(C(F)(F)F)nc2ccccc21 (stereo not given) | -4
COc1ccc2nc(NC(=O)CCc3nc(-c4ccccc4F)no3)sc2c1 | 4
Cn1nc(C(=O)Nc2cccc(C(F)(F)F)c2)ccc1=O | 3
Cc1[nH]c2ccccc2c1C(c1ccccn1)c1c(C)[nH]c2ccccc12 | -4
CCN(CC)c1ccc(NC(=O)CSc2nc3ccccc3c(=O)[nH]2)cc1 | 9
COCCn1nnnc1C(c1ccc(OC)c(OC)c1)N1CCN(c2nc3ccccc3s2)CC1 (stereo not given) | -5
Cc1cc(Cl)ccc1OCCCC(=O)NCC1CCCO1 (stereo not given) | 4
Cc1ccc(NC(NC(=O)c2cccs2)C(Cl)(Cl)Cl)cc1 (stereo not given) | 7
CSc1cc(-c2ccc(Cl)cc2)c(C(=O)N2CCCC2)s1 | 16
CSc1nnc(-c2ccccc2N=Cc2c(C)[nH]n(-c3ccc4ccccc4c3)c2=O)c(=O)[nH]1 | 32*
Cc1cccc(NC(=O)c2cc(NC(=O)c3ccco3)ccc2Cl)n1 | -7
COCc1cc(Sc2ccc(Cl)cc2Cl)nc(-c2ccccc2)n1 | 6
CCOc1ccc(OCC)c(NC(=O)C2CCCN(S(=O)(=O)c3cccs3)C2)c1 (stereo not given) | -2
Cc1cc(OCC(=O)Nc2ccc(N3CCCC3)cc2)cc(C)c1Cl | 66*
Cc1nc(N)sc1-c1nnc(SCC(=O)Nc2nccs2)n1C | 2
CCOc1cc(C)c(Cl)cc1S(=O)(=O)NCC1CCCO1 (stereo not given) | 0
CC1=Nn2c(nc(-c3ccccc3)c2-c2ccccc2)NC(=O)C1Br (stereo not given) | 3
Nc1ccc2c(c1)C(=O)C(=O)c1ccccc1-2 | 71*
Cc1ccsc1C(=O)OCc1csc(-c2ccccc2)n1 | 1
N#Cc1c(NCCN)nc(-c2ccccc2)c2c1CCCC2 | 8
CCCOc1ccc(-c2nnc(N)s2)cc1 | 0
N#CC1(c2ccccc2)CCC(=NO)CC1 (stereo not given) | -4
O=C(N/N=C\c1ccc(Cl)s1)c1cccs1 | 1
